Experimental findings from PubChem BioAssay AID504692 (The Scripps Research Institute Molecular Screening Center, 2011) are described below.

Each structure is given as a SMILES string. Screen size: about 340,000 compounds; about 2,000 (0.59%) were called active. This excerpt belongs to a sample that is enriched for actives. Values without a mark were called inactive. No stated cut-off is given here; in the data, active means activation mostly above about 9.5% (no sharp cut-off); inactive means mostly below about 7.6%.

The target of the assay is 5-hydroxytryptamine receptor 5A (Homo sapiens) (UniProt P47898). In words: HTR5A agonists in luminescence cell assay, primary screen, counter-screen for OPRM1-OPRD1 heterodimer agonist project, full-deck HTS (AID 504692).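 Further: 0% = cells with vehicle only and 100% = reference agonist.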 The note with it: cell-based, at 9.3 µM, hits give high values. For orientation: Counterscreens check selectivity or assay interference.
Chain of 5-hydroxytryptamine receptor 5A (Homo sapiens) (P47898 whole entry, looked up): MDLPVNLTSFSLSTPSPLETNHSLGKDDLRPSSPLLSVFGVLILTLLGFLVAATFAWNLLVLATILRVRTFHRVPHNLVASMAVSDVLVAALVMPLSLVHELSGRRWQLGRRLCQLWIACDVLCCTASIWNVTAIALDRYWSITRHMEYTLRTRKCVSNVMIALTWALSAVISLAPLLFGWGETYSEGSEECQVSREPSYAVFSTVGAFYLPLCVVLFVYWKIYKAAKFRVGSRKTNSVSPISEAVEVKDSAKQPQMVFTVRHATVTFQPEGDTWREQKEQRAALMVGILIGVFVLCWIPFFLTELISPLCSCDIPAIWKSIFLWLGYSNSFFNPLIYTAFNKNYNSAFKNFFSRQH
As for `Cn1c(CCC(=O)Nc2ccccc2F)nnc1SCC(=O)Nc1ccccc1Cl`, the activation is -0.17%.

As for `COc1ccc(/C=N/NC(=O)c2ccncc2)cc1CN1CCCc2ccccc21`, the activation is 1.74%.

Turning to `Nn1c(SCC(=O)Nc2nccs2)nnc1-c1ccco1`, the activation was 2.08%.

`NC(=O)C1(N2CCCCC2)CCN(C2CC(=O)N(Cc3ccc(N4CCCC4=O)cc3)C2=O)CC1` (stereo not given): the activation is 1.47%.

Consider `Cc1cccc(OC(=O)c2sc3ncn(C)c(=O)c3c2C)c1`, for which the activation is -4.42%.

On to `CC1CCN(CC(=O)Nc2nccs2)CC1`, for which the activation is -1.58%.

On to `Cc1cc(C)cc(C(=O)NCC(=O)OCC(=O)N2CCCCC2)c1`, for which the activation was -2.45%.

Regarding `CCOc1ccc(CNC(=O)C2CCCN(c3nnc(C)c4c(C)n(-c5ccccc5)nc34)C2)cc1` (stereo not given), the activation is 7.35%.

`Cc1ccc2[nH]cc(CCCN3C(=O)c4ccccc4C3=O)c2c1`: the activation is -1.1%.

Regarding `Cc1cc(C(=O)NNS(=O)(=O)c2ccccc2C(F)(F)F)nn1C(C)(C)C`, the activation was -2.85%.

Consider `Nc1ccc(C(=O)N2CCN(S(=O)(=O)c3ccc(Cl)cc3)CC2)cc1[N+](=O)[O-]`, for which the activation is -1.02%.

For the molecule `Cc1ccc2nc(-c3ccncc3)cc(C(=O)Nc3ccc(OC(F)F)cc3)c2c1`, the activation is 1.14%.

For the molecule `Cc1cccc(NC(=O)CN2CCCN(S(=O)(=O)c3ccc(Br)s3)CC2)c1`, the activation is 0.97%.

Take `C=CCSc1nnc2c(n1)-c1cccc3cccc-2c13`: the activation was -0.69%.

Take `O=S(=O)(c1ccc(Sc2nnc3ccccn23)nc1)N1CCOCC1`: the activation is 2.94%.

Turning to `COc1c(Cl)cc(C(=O)Nc2ccc(Cl)cn2)cc1Cl`, the activation was 18.5% (active).

Turning to `CCOc1cc(/C=C2/N=C(c3ccc(C(C)(C)C)cc3)OC2=O)cc(Cl)c1OS(C)(=O)=O`, the activation is 13.3% (active).

Regarding `Cn1c(=O)[nH]c(=O)c2c1nc(N(CCO)Cc1ccccc1)n2Cc1ccccc1Cl`, the activation is -3.62%.

Turning to `Cc1ccc(C(=O)O/N=C(\N)c2ccccn2)cc1Cl`, the activation is 4.33%.

For `COc1ccc2oc(=O)cc(-c3cc4ccccc4o3)c2c1`, the activation was 10.7% (active).

As for `O=C(c1cccnc1)N(c1cc2sc(=O)oc2c2ccccc12)S(=O)(=O)c1ccccc1`, the activation was 16.1% (active).

For the molecule `O=C(COC(=O)c1cc[n+]([O-])cc1)Nc1ccc(Cl)c(C(F)(F)F)c1`, the activation is 3.73%.

Consider `COc1ccc(S(=O)(=O)N2CCC(C(=O)NCCC(=O)NCc3cccc(OC)c3)CC2)cc1`, for which the activation was -0.19%.

As to `CCOc1ccc(NC(=O)Nc2cc(C)on2)cc1`, the activation was 14.5% (active).

Consider `O=C(c1ccc(Oc2ccc(Cl)cc2)c([N+](=O)[O-])c1)N1CCCC1`, for which the activation is 11% (active).

In the case of `Cc1ccc(-n2c(=O)cc(N3CCN(Cc4ccccc4)CC3)[nH]c2=O)cc1`, the activation is 7.71%.

As to `CCN(CC)CCNC(=O)CCCCCn1c(=O)[nH]c2cc(C(=O)OC)ccc2c1=O`, the activation was 1.57%.

Take `CCCCN(CCCC)CCC(O)c1cc2c(Cl)cc(Cl)cc2c2cc(C(F)(F)F)ccc12` (stereo not given): the activation is 5.23%.

For the molecule `CCOc1cc(N2CCOCC2)c(OCC)cc1NC(=O)c1ccc(C)s1`, the activation is 0.66%.

Take `CCc1ccc(C(=O)OCC(=O)Nc2cccc(S(=O)(=O)NC3=NCCCCC3)c2)cc1`: the activation was 7.2%.

`CCc1ccc(C(=O)NC(=S)Nc2ccccc2N2CCOCC2)cc1`: the activation was -3.97%.

For the molecule `O=C(NCC(c1cccs1)N1CCOCC1)c1cc(-c2ccccn2)nc2ccccc12` (stereo not given), the activation is 1.25%.

`O=C(CCN1CCCCC1)N=Nc1c(O)[nH]c2ccccc12`: the activation is -0.47%.

For the molecule `CC(C)(C)C1C/C(=C/c2ccco2)C(=O)/C(=C/c2ccco2)C1` (stereo not given), the activation is 10.1% (active).

On to `CCC(C)(C)NC(=O)CN(C(=O)CCC(=O)Nc1cc(C)ccn1)c1ccc2c(c1)OCCO2`, for which the activation was 2.5%.

Consider `COc1ccccc1S(=O)(=O)NCc1ccc(C(=O)N(C)Cc2ccc(F)cc2)cc1`, for which the activation was 16.9% (active).

`CCOC(=O)C1CSC(CC(=O)Nc2ccc(OCC)cc2)C(=O)N1` (stereo not given): the activation was -5.17%.

For the molecule `CCC(C)[C@@H](C(=O)N1CCNCC1)n1cc(CCCCN)nn1` (stereo not given in full), the activation is -1.58%.

`CCOC(=O)C1=C(CC)Nc2ccccc2N=C1N`: the activation was 2.67%.

For the molecule `O=C1CCCc2nn(-c3ccccc3)nc21`, the activation is -0.59%.

For the molecule `Cc1cccc(C)c1NC(=O)Nc1ccccc1-n1ccnc1`, the activation was 2.52%.

Regarding `O=C(c1ccc(OC2CCN(C(=O)c3cccnc3)CC2)cc1)N1CCCCCC1`, the activation was 2.41%.

For the molecule `Cn1cc([N+](=O)[O-])c(C(=O)Nc2ccc3c(c2)OCCO3)n1`, the activation is -1.8%.

For `CC(NC(=O)COc1ccc(-c2ccccc2)cc1)C1CCCO1` (stereo not given), the activation was 4.73%.

As for `CCN(CC)C(=O)c1nc[nH]c1C(=O)N(C)Cc1ccccc1`, the activation is -1.14%.

For `COc1ccc(S(=O)(=O)NCc2ccc(C(=O)N(C)Cc3ccco3)cc2)cc1`, the activation is 6.7%.

`Cc1ccc2nc(N(CCN(C)C)C(=O)C3=COCCO3)sc2c1`: the activation was -2.68%.

Regarding `O=C(Nc1ccc(Cl)cn1)c1ccc2c(c1)OCCO2`, the activation is 1.65%.

Turning to `CC1CC(C)CN(C(=O)C2CC(=O)N(c3ccc(F)cc3)C2)C1` (stereo not given), the activation was 5.22%.

Turning to `CC1C(=O)N(Cc2ccccc2)c2ccccc2N1C(=O)c1ccccc1` (stereo not given), the activation was 0.41%.

With `CCOc1ccc2[nH]c(=O)c(CN(CCCO)C(C)=O)cc2c1`, the activation was 4.2%.

As to `COc1ccccc1C(=O)NCCC(=O)NC(C)CCc1ccccc1` (stereo not given), the activation was 5.98%.

`CCOc1ccccc1NC(=O)CCS(=O)(=O)c1cccc2nsnc12`: the activation was 6.16%.

As for `O=C(/C=C/c1cccc(C(F)(F)F)c1)N1CCN(c2ccccn2)CC1`, the activation was 10.6% (active).

Consider `COc1ccc2c(c1)C(=O)CC(c1ccccc1)O2` (stereo not given), for which the activation was -1.73%.

For `COc1ccc2[nH]cc(CCN3C(=O)c4ccc(C(=O)O)cc4C3=O)c2c1`, the activation was 27% (active).

Consider `COc1cccc(NC(=O)CN(C)CC(=O)Nc2ccc3c(c2)CCC3)c1`, for which the activation is 7.9%.

Take `COc1ccc(-c2ccc3c(c2)[C@@H]2C[C@H](N(C)S(=O)(=O)c4ccccc4)[C@H]([C@H](C)O)C(=O)N2CC3)cc1`: the activation is 2.65%.

As to `CCOC(=O)CC(=O)CSc1nc(-c2ccccc2)cc(-c2ccc(Cl)cc2)c1C#N`, the activation is 10.7% (active).

Turning to `CN(CC(=O)Nc1ccc(S(=O)(=O)N2CCCC2)cc1)Cc1ccc(Cl)c(Cl)c1`, the activation was -1.38%.
